# Experimental data taken from PubChem BioAssay.
# Calls of active or inactive are those of the source.
# Columns and labels:
# [1] = small molecules captured by biotinylated probe aFSTL3 – biochemical, small-molecule microarray, fluorescence 635/667, stem cell growth factor project, primary screen (AID 1064); settings: higher = more signal;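 further: measures binding of the biotinylated anti-FSTL3 antibody to printed compounds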
# [2] = binders from COS7 lysate, DM2A8 probe, primary screen, torsin A project, cell lysate, small-molecule microarray, fluorescence 635/667 (AID 1065); settings: higher = more signal, COS7 lysate expressing mutant human TOR1A
# [3] = small molecules captured by biotinylated probe aFGF2 – biochemical, small-molecule microarray, fluorescence 635/667, stem cell growth factor project, primary screen (AID 1067); settings: higher = more signal;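 further: measures binding of biotinylated aFGF2 protein to printed compounds on slides; z-score merges feature fluorescence and signal-to-noise across triplicate slides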
# [4] = small molecules captured by biotinylated probe aFGF10 – biochemical, small-molecule microarray, fluorescence 635/667, stem cell growth factor project, primary screen (AID 1071); settings: higher = more signal;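 further: score merges 667 nm spot intensity and signal to noise from triplicate slides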
# [5] = biological target: Neurogenic locus notch homolog protein 2 (Homo sapiens) (UniProt Q04721); test: small molecules binding Notch2 protein – biochemical, small-molecule microarray, 635 nm fluorescence, stem cell growth factors, primary screen (AID 1073); settings: higher = more signal
# [6] = biological target: Pro-neuregulin-1, membrane-bound isoform (Homo sapiens) (UniProt Q02297); test: small molecules binding neuregulin-1 protein – biochemical, small-molecule microarray, fluorescence 635/667, psychiatric disease protein project, primary screen (AID 1075); settings: NRG1 binding, 635 nm fluorescence, higher = more signal;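 further: score combines 667 nm spot fluorescence with signal to noise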
# [7] = tested on: Neuregulin-1 EGF-like domain; test: small molecules binding NRG1 EGF domain – biochemical, small-molecule microarray, 635 nm fluorescence, primary screen (AID 1081); settings: higher = more signal;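 further: binding of the protein to compounds printed on small-molecule microarray slides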
# [8] = FRG1 expression reporter modulators in myotubes – cell-based, C2C12 myotubes, firefly/Renilla luciferase, luminescence, FRG1 inhibition for FSHD, primary screen (AID 1084); settings: FRG1 promoter luciferase, higher = more signal, called active from +8 up or from −8 down
# [9] = small molecules captured by biotinylated probe aFST – biochemical, small-molecule microarray, fluorescence 635/667, stem cell growth factor project, primary screen (AID 1086); settings: higher = more signal;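 further: score merges 667 nm fluorescence with signal-to-noise of each printed compound spot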
# [10] = binders of probe aHhip on microarray, primary screen, stem cell growth factor project, biochemical, small-molecule microarray, fluorescence 635/667 (AID 1087); settings: higher = more signal;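 further: score merges spot fluorescence at 667nm with spot signal to noise ratio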
# [11] = tested on: PRMT1 (protein arginine N-methyltransferase 1); test: small molecules binding arginine methyltransferase PRMT1 – biochemical, small-molecule microarray, 635 nm fluorescence, primary screen (AID 1088); settings: higher = more signal;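 further: binding of Prmt1 protein to compounds spotted on small-molecule microarray slides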
# [12] = growth effects on S. cerevisiae YJM789 – YJM789 clinical isolate, OD600, 24 h, basal, primary screen (AID 1089); settings: higher = more signal, called active from +8 up or from −8 down;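 further: growth of clinical yeast isolate S. cerevisiae YJM 789 seeded 1000 cells per well; test concentration not given here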
# [13] = S. pombe growth modifiers, basal conditions – strain 972, OD600, 24 h, no modulator, primary screen (AID 1090);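 further: basal condition with compound alone and no growth modifier present; test concentration not given here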; settings: S. pombe 972 growth, higher = more signal, called active from +8 up or from −8 down
# [14] = budding yeast growth modifiers under rapamycin – strain BY4716, OD600, 96 h, primary screen (AID 1091); further: test concentration not given here; settings: S. cerevisiae BY4716 + rapamycin, higher = more signal, called active from +8 up or from −8 down
# [15] = biological target: Torsin-1A-interacting protein 2 (Homo sapiens) (UniProt Q8NFQ8); test: small molecules binding lysate-expressed LULL1 – cell lysate, human LULL1 lysate, 635/667 nm fluorescence, primary screen (AID 1092); settings: small-molecule microarray, hLULL1 lysate binding, 635 nm fluorescence; higher = more signal;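 further: probe is lysate of COS7 cells overexpressing human LULL1; score merges per-feature 667 nm fluorescence with signal-to-noise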
# [16] = optical density change of DRC41 E. coli – strain DRC41, OD650, 24 h, E. coli filamentation project, primary screen (AID 1093);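 further: MC1000 strain lacking acrAB efflux and sulA so SOS filamentation is blocked; test concentration not given here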; settings: E. coli DRC41 growth, higher = more signal, called active from +8 up or from −8 down
# [17] = probe aLefty2 binding to arrayed compounds – biochemical, biotinylated probe, 635/667 nm fluorescence, primary screen (AID 1094); settings: small-molecule microarray, higher = more signal;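 further: score merges spot fluorescence near 667 nm with spot signal-to-noise ratio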
# [18] = tested on: Noggin (protein binding on small-molecule microarray); test: small molecules binding Noggin protein – biochemical, 635/667 nm fluorescence, primary screen (AID 1095); settings: 635 nm fluorescence, higher = more signal;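 further: score merges 667 nm feature fluorescence with signal to noise over triplicate slides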
# [19] = biological target: Neurogenic locus notch homolog protein 3 (Homo sapiens) (UniProt Q9UM47); test: small molecules binding NOTCH3 protein – biochemical, 635/667 nm fluorescence, primary screen (AID 1096); settings: small-molecule microarray, 635 nm fluorescence, higher = more signal
# [20] = probe aEGFR binding to arrayed compounds – biochemical, biotinylated probe, 635/667 nm fluorescence, primary screen (AID 1097); settings: small-molecule microarray, higher = more signal;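 further: probe is a biotinylated anti-EGFR antibody binding compounds printed on slides; score combines fluorescence near 667 nm and signal to noise of each spot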
# Sequence of Torsin-1A-interacting protein 2 (Homo sapiens) (Q8NFQ8 whole entry, looked up): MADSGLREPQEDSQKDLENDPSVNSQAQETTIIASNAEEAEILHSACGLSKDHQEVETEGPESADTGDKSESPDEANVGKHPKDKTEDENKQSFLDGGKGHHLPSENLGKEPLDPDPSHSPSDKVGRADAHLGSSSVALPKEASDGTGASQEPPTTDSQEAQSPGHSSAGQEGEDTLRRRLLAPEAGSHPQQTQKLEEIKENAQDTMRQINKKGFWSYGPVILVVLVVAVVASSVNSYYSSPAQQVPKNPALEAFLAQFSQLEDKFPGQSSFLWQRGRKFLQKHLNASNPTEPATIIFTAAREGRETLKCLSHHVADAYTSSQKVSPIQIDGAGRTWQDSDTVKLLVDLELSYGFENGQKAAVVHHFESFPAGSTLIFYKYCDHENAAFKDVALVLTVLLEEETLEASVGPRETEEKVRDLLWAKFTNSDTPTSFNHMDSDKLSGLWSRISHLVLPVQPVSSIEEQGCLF
# Sequence of Neurogenic locus notch homolog protein 3 (Homo sapiens) (Q9UM47 whole entry, looked up): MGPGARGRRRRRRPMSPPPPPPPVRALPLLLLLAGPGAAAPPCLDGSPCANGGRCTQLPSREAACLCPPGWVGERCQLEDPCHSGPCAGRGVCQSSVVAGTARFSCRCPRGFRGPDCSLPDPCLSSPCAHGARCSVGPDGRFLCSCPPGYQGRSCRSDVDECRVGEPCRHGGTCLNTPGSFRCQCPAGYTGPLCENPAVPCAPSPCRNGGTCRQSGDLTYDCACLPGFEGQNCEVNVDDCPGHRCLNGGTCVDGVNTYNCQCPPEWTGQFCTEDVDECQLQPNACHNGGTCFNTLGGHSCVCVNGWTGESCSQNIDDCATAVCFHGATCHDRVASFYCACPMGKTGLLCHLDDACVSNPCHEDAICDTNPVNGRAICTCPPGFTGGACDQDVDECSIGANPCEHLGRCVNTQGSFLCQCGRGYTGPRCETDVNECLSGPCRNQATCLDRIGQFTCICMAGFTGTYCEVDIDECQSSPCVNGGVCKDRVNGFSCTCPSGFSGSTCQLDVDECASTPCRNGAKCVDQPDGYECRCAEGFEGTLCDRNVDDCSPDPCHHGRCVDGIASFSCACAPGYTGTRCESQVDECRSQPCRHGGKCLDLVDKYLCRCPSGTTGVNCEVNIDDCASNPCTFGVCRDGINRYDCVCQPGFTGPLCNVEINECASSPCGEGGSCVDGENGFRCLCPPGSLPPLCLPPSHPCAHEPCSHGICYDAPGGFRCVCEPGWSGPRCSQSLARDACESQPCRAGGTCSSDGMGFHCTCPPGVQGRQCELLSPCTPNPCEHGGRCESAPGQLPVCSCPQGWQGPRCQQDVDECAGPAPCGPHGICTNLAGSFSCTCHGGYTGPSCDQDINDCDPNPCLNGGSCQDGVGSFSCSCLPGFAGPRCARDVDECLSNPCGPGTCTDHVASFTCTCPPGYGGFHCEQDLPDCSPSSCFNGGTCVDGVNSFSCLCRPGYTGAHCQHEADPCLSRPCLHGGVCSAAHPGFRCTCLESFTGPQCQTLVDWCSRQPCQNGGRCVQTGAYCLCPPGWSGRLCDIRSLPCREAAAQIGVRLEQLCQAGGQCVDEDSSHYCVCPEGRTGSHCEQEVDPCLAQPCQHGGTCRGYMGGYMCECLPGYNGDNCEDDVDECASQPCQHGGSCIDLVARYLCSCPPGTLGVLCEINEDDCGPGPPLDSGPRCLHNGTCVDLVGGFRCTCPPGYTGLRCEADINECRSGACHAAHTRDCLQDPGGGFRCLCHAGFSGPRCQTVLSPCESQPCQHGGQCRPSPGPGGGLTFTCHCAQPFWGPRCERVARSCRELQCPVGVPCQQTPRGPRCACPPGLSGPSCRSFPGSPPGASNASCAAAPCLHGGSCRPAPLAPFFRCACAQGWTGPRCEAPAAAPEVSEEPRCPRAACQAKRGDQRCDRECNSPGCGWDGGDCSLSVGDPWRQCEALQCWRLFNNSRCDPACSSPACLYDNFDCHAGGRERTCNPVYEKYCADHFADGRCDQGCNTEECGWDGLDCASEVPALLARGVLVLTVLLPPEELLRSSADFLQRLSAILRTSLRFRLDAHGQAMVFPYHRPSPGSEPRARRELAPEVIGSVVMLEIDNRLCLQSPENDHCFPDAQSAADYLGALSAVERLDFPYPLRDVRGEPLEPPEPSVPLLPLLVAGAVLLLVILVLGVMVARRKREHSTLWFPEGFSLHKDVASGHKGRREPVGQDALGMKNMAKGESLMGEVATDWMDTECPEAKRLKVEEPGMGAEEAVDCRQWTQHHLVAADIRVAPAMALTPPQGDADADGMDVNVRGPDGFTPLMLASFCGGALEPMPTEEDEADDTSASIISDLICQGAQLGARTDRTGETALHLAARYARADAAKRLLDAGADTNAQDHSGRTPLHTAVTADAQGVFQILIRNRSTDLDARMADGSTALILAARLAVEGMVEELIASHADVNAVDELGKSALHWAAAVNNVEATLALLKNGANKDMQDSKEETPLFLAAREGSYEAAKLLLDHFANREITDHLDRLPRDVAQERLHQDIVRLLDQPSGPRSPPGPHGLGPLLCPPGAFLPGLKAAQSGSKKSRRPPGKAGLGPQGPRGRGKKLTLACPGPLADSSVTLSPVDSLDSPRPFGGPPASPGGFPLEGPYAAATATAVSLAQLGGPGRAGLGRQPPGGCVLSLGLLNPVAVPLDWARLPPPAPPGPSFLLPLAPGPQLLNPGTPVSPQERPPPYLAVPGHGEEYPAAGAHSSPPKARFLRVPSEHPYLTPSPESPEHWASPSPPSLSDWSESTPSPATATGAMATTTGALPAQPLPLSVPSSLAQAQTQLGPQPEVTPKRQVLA
# Sequence of Pro-neuregulin-1, membrane-bound isoform (Homo sapiens) (Q02297 whole entry, looked up, the tested form may be a part, canonical isoform): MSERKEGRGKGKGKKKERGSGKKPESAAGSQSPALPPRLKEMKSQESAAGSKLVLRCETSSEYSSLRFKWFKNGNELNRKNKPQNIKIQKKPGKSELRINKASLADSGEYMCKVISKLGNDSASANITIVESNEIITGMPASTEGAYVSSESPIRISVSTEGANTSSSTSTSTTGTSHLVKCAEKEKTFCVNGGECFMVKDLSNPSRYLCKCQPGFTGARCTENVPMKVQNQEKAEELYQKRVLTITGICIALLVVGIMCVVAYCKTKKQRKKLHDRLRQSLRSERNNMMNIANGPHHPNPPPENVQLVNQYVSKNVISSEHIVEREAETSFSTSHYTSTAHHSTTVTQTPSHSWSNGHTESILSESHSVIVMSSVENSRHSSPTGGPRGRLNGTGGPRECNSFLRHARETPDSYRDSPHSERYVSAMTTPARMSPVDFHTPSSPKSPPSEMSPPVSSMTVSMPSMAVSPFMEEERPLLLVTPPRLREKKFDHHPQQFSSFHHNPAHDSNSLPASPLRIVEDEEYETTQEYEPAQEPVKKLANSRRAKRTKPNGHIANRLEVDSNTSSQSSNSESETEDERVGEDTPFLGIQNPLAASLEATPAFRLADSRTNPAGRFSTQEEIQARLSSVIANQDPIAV
Compound,composite z-score [1],composite z-score [2],composite z-score [3],composite z-score [4],composite z-score [5],composite z-score [6],composite z-score [7],z-score [8],composite z-score [9],composite z-score [10],composite z-score [11],z-score [12],z-score [13],z-score [14],composite z-score [15],z-score [16],composite z-score [17],composite z-score [18],composite z-score [19],composite z-score [20]
COCCOC(=O)N1C(=O)[C@@]2(c3cc(C#CCCO)ccc31)[C@H](c1ccc(O)cc1)N1[C@H](c3ccccc3)[C@H](c3ccccc3)OC(=O)[C@H]1[C@@H]2C(=O)N1CCN(c2ncccn2)CC1,-0.788,0.325,0.005,0.792,1.44,1.49,1.24,-0.606 (inactive),0.437,0.783,1.53,0.356 (inactive),0.686 (inactive),1.6 (inactive),3.17,0.531 (inactive),0.837,1.58,1.01,-0.283
COC(=O)c1c2oc(c1C(=O)OC)C(=O)NC1(CCCCC1)c1cn(nn1)C[C@H](Cc1ccccc1)NC(=O)N[C@H](CO)CC2,-0.414,-0.0111,-0.13,0.117,0.531,1.49,1.11,-0.553 (inactive),-0.224,0.0373,1.27,0.517 (inactive),0.718 (inactive),-0.466 (inactive),2.86,1.52 (inactive),-0.186,0.322,0.705,-0.171
C=C(CCCC)/C(=C/C[C@H](OC(=O)c1ccncc1)c1ccc(OCCO)cc1)c1cc(C(=O)OC)ccc1OC,-0.126,0.123,-0.031,1.15,0.563,0.348,1.01,31.6 (active),-0.348,-0.195,0.834,0.992 (inactive),-0.78 (inactive),-0.676 (inactive),1.27,0.987 (inactive),-0.187,-0.395,-0.0191,0.689
C=CCNC(=O)[C@@H]1[C@H]2C(=O)O[C@H](c3ccccc3)[C@H](c3ccccc3)N2[C@H](c2ccc(OCCO)cc2)[C@@]12C(=O)N(C(=O)OCCOC)c1ccc(C#CCC(C(=O)OC)C(=O)OC)cc12,-0.426,1.25,0.0408,1.05,1.1,1.48,1.12,1.26 (inactive),0.88,0.386,1.54,1.05 (inactive),0.552 (inactive),5.79 (inactive),2.39,-0.0236 (inactive),0.0398,1.18,1.03,0.23
O=C1OCCC=C[C@H]2OC34C=CCN(Cn5nnc6ccccc65)C(=O)[C@H]3N(CCO)C(=O)[C@@H]4C12 (stereo not given in full),-0.254,-0.4,-0.219,-0.308,-1.06,0.0802,1.13,0.684 (inactive),-0.8,-0.226,-0.312,-0.352 (inactive),0.785 (inactive),-0.422 (inactive),-0.316,2.26 (inactive),-0.135,-1.26,-0.491,-0.345
O=C1NC(=O)C2C1C=CC(C(O)C1CC=CCC1)N2Nc1ccccn1 (stereo not given),0.0882,0.922,0.135,0.938,1.2,-0.0625,1.11,0.845 (inactive),0.324,-0.445,0.241,1.13 (inactive),0.869 (inactive),0.728 (inactive),0.861,-0.813 (inactive),0.113,-0.0801,0.328,0.26
COc1ccc(C(=O)Nc2ccc(CN3C(=O)[C@]4(O[C@H](CC(=O)N5CCC[C@H]5CO)[C@@H]([Si](C)(C)c5ccc(OC)cc5)[C@@H]4C)c4ccccc43)cc2)cc1,-0.332,0.355,-0.0715,0.656,0.351,1.42,1.31,-1.54 (inactive),-0.0939,0.0749,1.54,-0.676 (inactive),0.173 (inactive),-0.539 (inactive),2.57,-0.481 (inactive),-0.124,1.35,1.1,-0.12
O=C1O[C@@H](c2ccccc2)[C@@H](c2ccccc2)N2[C@@H](c3ccc(OCCO)cc3)[C@]3(C(=O)Nc4ccc(C#CC5=CCCCC5)cc43)[C@@H](C(=O)N3CCCCCCC3)[C@H]12,3.69,1.51,0.753,0.867,1.49,1.38,1.26,1.75 (inactive),3.12,0.354,1.53,1.1 (inactive),-1.09 (inactive),2.13 (inactive),3.98,0.29 (inactive),1.6,1.78,1.03,1.26
CCOC(=O)C[C@H]1[C@H](OC(=O)c2ccc(-c3ccccc3)cc2)[C@@H](NC(=O)c2ccccc2)c2cc(OCCCO)ccc2N1C(=O)c1ccc2ccccc2n1,-0.168,0.732,-0.105,0.311,0.606,0.742,0.507,1.22 (inactive),0.402,-0.0994,0.316,-1.04 (inactive),0.0452 (inactive),0.545 (inactive),1.23,-0.751 (inactive),0.0769,0.0388,0.742,-0.0031
C=C(CCCC)/C(=C/C[C@H](OC(C)=O)c1ccc(OCCO)cc1)c1cnc2ccccc2c1,-0.173,0.641,-0.115,0.372,1.21,1.32,1.18,-0.851 (inactive),0.703,-0.0672,1.53,-1.1 (inactive),-1.83 (inactive),-0.434 (inactive),1.92,1 (inactive),-0.138,1.04,0.727,-0.0824
